{"source": "PubChem BioAssay (Tox21)", "note": "Values without a mark were called inactive. The source made the active and inactive calls. Calls come from the whole dose curve; as a rule, active = well fitted activation curve with a large enough effect in the repeat runs; inconclusive = weak or mixed curves; inactive = flat fitted curve, though single readings scatter. % is set by controls: 0 for no effect and ±100 for the full control effect.", "data": [{"test": "A CellTox Green Cytotoxicity Assay to monitor cytotoxicity in HepG2 cells - 0 hour (AID 1224882); note: nearly all actives have a fitted effect of over 35% in size", "settings": "CellTox Green fluorescence; series mostly up to 76.8 µM", "procedure,_shortened": "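Fluorescent DNA-binding dye, 600 HepG2 cells/well, 5 h preincubation then compound in DMSO; same plates read at 0–40 h, 37 C.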", "values": [{"smiles": "BrCCCCCCBr", "outcome": "inactive"}, {"smiles": "Nc1cnn(-c2ccccc2)c(=O)c1Cl", "outcome": "inactive"}, {"smiles": "Fc1cc(Br)ccc1CBr", "outcome": "inactive"}, {"smiles": "Nc1cc2c3c(c1)C(c1ccccc1)=N[C@@H](NC(=O)c1cccnc1)C(=O)N3CC2", "outcome": "inactive"}, {"smiles": "O=[N+]([O-])c1cc(Cl)c(Cl)c(Cl)c1", "outcome": "inactive"}, {"smiles": "CCCSC(=O)N(CCC)CCC", "outcome": "inactive"}, {"smiles": "Cc1cc(C)c(C(=O)P(=O)(C(=O)c2c(C)cc(C)cc2C)c2ccccc2)c(C)c1", "outcome": "inactive"}, {"smiles": "CC(Oc1ccc(Oc2ncc(C(F)(F)F)cc2Cl)cc1)C(=O)O", "note": "(stereo unspecified)", "outcome": "inactive"}, {"smiles": "Cc1coc2c1CCC(C)C2", "note": "(stereo unspecified)", "outcome": "inactive"}, {"smiles": "O=C1c2ccccc2C(=O)c2ccccc21", "cytotoxicity": "5.37% [at 15.8 µM]"}, {"smiles": "CCCCC(=O)Cl", "outcome": "inactive"}, {"smiles": "CCC(=O)C(CCN(C)C)(c1ccccc1)c1ccccc1", "outcome": "inactive"}, {"smiles": "c1cc2c(c(N3CCNCC3)c1)OCCO2", "outcome": "inactive"}, {"smiles": "CCCSC(=O)Cl", "outcome": "inactive"}, {"smiles": "CCOC(=O)NC(=S)Nc1ccccc1NC(=S)NC(=O)OCC", "outcome": "inactive"}, {"smiles": "ClC(Cl)Br", "outcome": "inactive"}, {"smiles": "C(CCOCC1CO1)COCC1CO1", "note": "(stereo unspecified)", "outcome": "inactive"}, {"smiles": "OC(c1ccccc1)(c1ccccc1)C1CCNCC1", "outcome": "inactive"}, {"smiles": "CCN(CC)C(=O)[C@@H]1C=C2c3cccc4[nH]cc(c34)C[C@H]2N(C)C1", "outcome": "inactive"}, {"smiles": "NC(=S)C(N)=S", "outcome": "inactive"}, {"smiles": "CNC(=O)O/N=C(\\C)SC", "outcome": "inactive"}, {"smiles": "N#CCBr", "outcome": "inactive"}, {"smiles": "CCCCCCI", "outcome": "inactive"}, {"smiles": "CC(CC(C#N)(c1ccccc1)c1ccccc1)N(C)C", "note": "(stereo unspecified)", "outcome": "inactive"}, {"smiles": "O=C(Oc1ccc(Br)cc1)N1CCN2CCC1CC2", "outcome": "inactive"}, {"smiles": "COc1cc2c(cc1OC)[C@@]13CCN4CC5=CCO[C@H]6CC(=O)N2[C@H]1[C@H]6[C@H]5C[C@H]43", "outcome": "inactive"}]}]}
